Screening results (PubChem BioAssay)
GLS inh = inhibitors of human glutaminase (GLS); GLS enzymatic activity, qHTS titration; Potency, µM (highest dose often 45.5 µM), hits mostly inhibitors; AID 624170; actives 0.21% (n = 410,000); O94925
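Read-out is an Amplex red fluorescence increase coupled through glutamate oxidase and HRP, measured before and after 30 min room-temperature incubation. hKGA is in 45 mM KH2PO4 (pH 8.2) with 0.02% Tween-20; glutamine added as 1mM solution.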
PKM2 act = increases activity of human pyruvate kinase M2 | actives 0.34% (n = 260,000) | purified PKM2, Kinase-Glo ATP luminescence, activation; response scale: 0% is enzyme alone, no compound | Potency, µM (top dose mostly 57.5 µM), usual class: activators; also: nearly all actives have a fitted effect of over 55% in size
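Purified hPK-M2 (>95%) run at intermediate activity with 0.1 mM ADP and 0.5 mM PEP in 50 mM imidazole pH 7.2, KCl, MgCl2; 1 h room temperature. ATP formed read by Kinase-Glo luminescence; normalized to uninhibited and no-enzyme controls.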
Mito fusion yeast = mitochondrial division inhibition or fusion activation | S. cerevisiae fusion-defective mutant growth rescue, CellTiterGlo 48 h | Potency, µM (highest dose often 46.1 µM), actives largely listed as activators | actives 0.23% (n = 320,000); also: nearly all actives have a fitted effect of over 45% in size
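Temperature-sensitive fusion-defective S. cerevisiae (e.g. fzo1-1, mgm1-5) were grown with compound in YPEG medium (3% ethanol, 3% glycerol) for 48 hours at 37C. Growth rescue was measured as viability by CellTiterGlo luminescence after 10 minutes at ambient.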
KAT2A inh = inhibitors of human GCN5L2 histone acetyltransferase | Q92830 | GCN5L2 HAT assay, ThioGlo1 CoA-SH fluorescence | Potency, µM (highest dose often 58.9 µM), most hits filed as inhibitors | actives 0.21% (n = 390,000) | AID 504327
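Compounds, pin-transferred from DMSO stocks, meet 20nM GCN5L2 for 15 min before the reaction begins with H3(1-25) peptide (75uM) and acetyl-CoA (70uM). Thiol-reactive ThioGlo1 reports CoA release over 20 min at room temperature.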
VDR inhibitor = blocks the human vitamin D receptor; P11473; VDR-SRC2-3 peptide fluorescence polarization, 2 h; Potency, µM, usual class: inhibitors; actives 0.93% (n = 400,000); AID 504847
Target sequence (P11473 whole entry, looked up): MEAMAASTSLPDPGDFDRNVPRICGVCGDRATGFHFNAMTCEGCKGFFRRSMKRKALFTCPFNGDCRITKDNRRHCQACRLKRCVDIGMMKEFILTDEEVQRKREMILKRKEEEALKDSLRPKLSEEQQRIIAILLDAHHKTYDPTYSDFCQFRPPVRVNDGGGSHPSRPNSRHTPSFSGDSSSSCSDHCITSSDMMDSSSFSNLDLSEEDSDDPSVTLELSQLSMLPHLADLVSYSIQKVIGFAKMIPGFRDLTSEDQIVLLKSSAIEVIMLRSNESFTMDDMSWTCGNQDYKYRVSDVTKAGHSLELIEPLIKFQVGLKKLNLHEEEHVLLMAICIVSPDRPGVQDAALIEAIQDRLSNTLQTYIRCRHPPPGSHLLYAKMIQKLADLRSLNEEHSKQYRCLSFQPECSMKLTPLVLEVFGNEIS
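The screen uses fluorescence polarization to detect compounds that interfere with recruitment of the SRC2-3 coactivator peptide to VDR; plates are read after 2 h at room temperature.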
PLK1 PBD inh = blocks phosphopeptide binding to human PLK1 polo-box domain. P53350. Plk1 PBD binding of FITC phosphopeptide, fluorescence polarization. Potency, µM, hits mostly inhibitors. actives 2.8% (n = 360,000). AID 720504; also: series mostly up to about 57 µM; nearly all actives have a fitted effect of over 65% in size
GLS confirm = confirmation of human glutaminase inhibitors | shares compounds with GLS inh | biochemical glutaminase enzyme inhibition assay | Potency, µM (series often up to 46.1 µM), actives largely listed as inhibitors | 35 tested, under 10 active | AID 624261; calls by dose curve
HRP GOx counter = counter-screen for glutaminase inhibitors: HRP coupled enzyme inhibition | HRP/glutamate oxidase coupled Amplex Red fluorescence counterscreen | activity change, negative = inhibition, % at 46.1 µM | AID 624262 | 35 tested, under 10 active | shares compounds with GLS inh
HEK293 tox = counter-screen for glutaminase inhibitors: HEK-293 cytotoxicity. shares compounds with GLS inh. HEK-293 viability, CellTiter-Glo luminescence, 24 h. activity change, negative = cytotoxicity, % at 46.1 µM. 35 tested, under 10 active. AID 624264
TbPYK confirm = Trypanosoma brucei pyruvate kinase inhibition, cherry-pick confirmation; shares compounds with PLK1 PBD inh; recombinant TbPYK, Kinase-Glo ATP luminescence; Potency, µM (highest dose often 76.9 µM), usual class: inhibitors; actives 67% (n = 890); also: nearly all actives have a fitted effect of over 70% in size
TbPYK orthogonal = inhibits T. brucei pyruvate kinase in orthogonal ADP-Glo assay | actives 62% (n = 890) | recombinant TbPYK, ADP-Glo luminescence, 60 min | shares compounds with PLK1 PBD inh | AID 720584 | Potency, µM (highest dose often 76.9 µM), usual class: inhibitors; also: nearly all actives have a fitted effect of over 75% in size
Numbers stand for hits; [ ] = remark or other dose. Compounds with a hit are over-represented: about 3.4% of the library has one in this group of screens. Unless noted, calls follow the shape of the dose curve; as a rule, active = well fitted curve in the direction sought with a large enough effect; inconclusive = small, poorly fitted or top-dose-only effect, or another doubt; inactive = no such curve, though single readings can be large; an effect the other way counts as inactive or inconclusive.

Results for Cn1nnnc1SCCCNCc1ccc(-c2ccc(Br)cc2)o1 ?
GLS inh: inactive; KAT2A inh: inactive; VDR inhibitor: inactive

How did O=C1c2sc3nc4ccccc4n3c2C(=O)N1c1ccccc1Cl do in these assays?
GLS inh: inactive; PKM2 act: inactive; Mito fusion yeast: inactive; KAT2A inh: inactive; VDR inhibitor: inactive; PLK1 PBD inh: 12µM; TbPYK confirm: 6.3µM; TbPYK orthogonal: 16µM

What do the screens show for `COc1ccc(CNCCC(c2ccc3c(c2)OCO3)c2ccccc2OC)cc1` (stereo not given)?
GLS inh: inactive; KAT2A inh: inactive; VDR inhibitor: inactive

What do the screens show for `COc1ccc(C(=O)C(=O)N2CCC(c3ccccc3)CC2)cn1`?
PLK1 PBD inh: inactive

What do the screens show for `CCCCCCn1c(=O)n2n(c1=O)C[C@]1(OC(=O)NCC3CCCCC3)CN(S(=O)(=O)c3ccc(C)cc3)C[C@]1(O)C2`?
GLS inh: inactive; PLK1 PBD inh: inactive

What do the screens show for `Cc1oc2c(cc(NS(=O)(=O)c3ccc(Cl)cc3)c3ccccc32)c1C(=O)O`?
GLS inh: 15.8µM; Mito fusion yeast: inactive; KAT2A inh: inactive; VDR inhibitor: inactive; PLK1 PBD inh: inconclusive; GLS confirm: inconclusive; HRP GOx counter: inactive; HEK293 tox: inactive

How did O=C(c1ccccc1)c1cc(Cl)ccc1N1C(=O)C=CC1=O do in these assays?
GLS inh: inconclusive; PKM2 act: inactive; Mito fusion yeast: inactive; KAT2A inh: inconclusive; VDR inhibitor: 25.1µM; PLK1 PBD inh: 2.99µM; TbPYK confirm: 5.01µM; TbPYK orthogonal: 10µM

How did O=C(CCN1C(=O)/C(=C/C=C/c2ccccc2)SC1=S)Nc1nccs1 do in these assays?
GLS inh: inactive; PKM2 act: inactive; Mito fusion yeast: inactive; KAT2A inh: inactive; VDR inhibitor: inactive; PLK1 PBD inh: inactive

Results for CCOc1cc2[nH]c(=S)n(Cc3ccc(C(=O)NCCN(CC)CC)cc3)c(=O)c2cc1OCC ?
GLS inh: inactive; Mito fusion yeast: inactive; KAT2A inh: inactive; VDR inhibitor: inactive; PLK1 PBD inh: inactive; TbPYK confirm: 14µM; TbPYK orthogonal: 14µM

How did Nc1nc(NCc2ccc(Cl)c(Cl)c2)c2[nH]cnc2n1 do in these assays?
VDR inhibitor: inactive

Results for COc1ccccc1NS(=O)(=O)c1cc(N)ccc1N1CCCC1 ?
GLS inh: inconclusive; KAT2A inh: inactive; VDR inhibitor: 89µM; PLK1 PBD inh: 6.7µM; GLS confirm: inactive; HRP GOx counter: inconclusive; HEK293 tox: inactive

What do the screens show for `CCCn1c(SCC(=O)Nc2nc(-c3ccc(OC)cc3)cs2)nc2c1c(=O)n(C)c(=O)n2C`?
GLS inh: inactive; PKM2 act: inactive; Mito fusion yeast: inactive; KAT2A inh: inactive; VDR inhibitor: inactive; PLK1 PBD inh: inactive; TbPYK confirm: inactive; TbPYK orthogonal: inactive

Results for COc1cccc(C(=O)c2cn(CC(=O)Nc3cccc(Cl)c3C)c3nc(C)ccc3c2=O)c1 ?
GLS inh: inactive; KAT2A inh: inactive; VDR inhibitor: inactive

Results for Cc1ccc(S(=O)(=O)Nc2cc(C)c(O)c(Sc3n[nH]c(C)n3)c2)cc1 ?
GLS inh: 10µM; PKM2 act: inconclusive; Mito fusion yeast: inactive; KAT2A inh: inactive; VDR inhibitor: inactive; PLK1 PBD inh: inactive; GLS confirm: inconclusive; HRP GOx counter: inconclusive; HEK293 tox: inactive

Results for Cc1cc(Cl)ccc1-c1nc(NC(C)C)nc2ccsc12 ?
GLS inh: inactive; PLK1 PBD inh: inactive

How did COc1ccc(C(=O)N2CCN(Cc3ccccc3)CC2)cc1[N+](=O)[O-] do in these assays?
GLS inh: inactive; PKM2 act: inactive[11.5 µM]; Mito fusion yeast: inactive; KAT2A inh: inactive; VDR inhibitor: inactive; PLK1 PBD inh: inactive

What do the screens show for `Cc1onc(-c2c(F)cccc2Cl)c1C(=O)Nc1cccc2nsnc12`?
GLS inh: inactive; PKM2 act: inactive; Mito fusion yeast: inactive; KAT2A inh: inactive; VDR inhibitor: inactive; PLK1 PBD inh: inactive

What do the screens show for `CCCC(=O)Nc1ccccc1NC(=O)c1ccc(OCC)cc1`?
GLS inh: inactive; PKM2 act: inactive; Mito fusion yeast: inactive; KAT2A inh: inactive; VDR inhibitor: inactive; PLK1 PBD inh: inactive

Results for Cc1nc(-c2ccc(C(=O)N3CCCC3)cc2)cs1 ?
GLS inh: inactive; PKM2 act: inactive; Mito fusion yeast: inactive; KAT2A inh: inactive; VDR inhibitor: inactive; PLK1 PBD inh: inactive; TbPYK confirm: inconclusive; TbPYK orthogonal: inactive

How did CN1C(=O)c2cccc3c(S(=O)(=O)Nc4ccc(O)c(C(=O)O)c4)ccc1c23 do in these assays?
GLS inh: inconclusive; Mito fusion yeast: inactive; KAT2A inh: inactive; VDR inhibitor: inactive; PLK1 PBD inh: inactive; GLS confirm: inconclusive; HRP GOx counter: inconclusive; HEK293 tox: inactive

What do the screens show for `CCCN1C(=O)C(=O)c2cc(C)ccc21`?
GLS inh: inactive; KAT2A inh: inactive; VDR inhibitor: inactive; PLK1 PBD inh: inactive

How did COc1ccc(NS(=O)(=O)c2cc(NC(=O)[C@H](C)NC(N)=O)ccc2N2CCCC2)cc1 do in these assays?
GLS inh: 15.8µM; KAT2A inh: inactive; VDR inhibitor: inactive; PLK1 PBD inh: inactive; GLS confirm: inactive; HRP GOx counter: inconclusive; HEK293 tox: inactive

Results for Cc1ccc(S(=O)(=O)NNC(=O)C2CCN(S(=O)(=O)c3ccc(C)cc3)CC2)cc1 ?
GLS inh: inactive; PKM2 act: inactive; Mito fusion yeast: inactive; KAT2A inh: inactive; VDR inhibitor: inactive; PLK1 PBD inh: inactive; TbPYK confirm: inactive; TbPYK orthogonal: inactive

How did COc1ccc(OC)c(S(=O)(=O)Nc2cccc3ccc(O)cc23)c1 do in these assays?
GLS inh: 6.3µM; VDR inhibitor: inactive; PLK1 PBD inh: inactive; GLS confirm: inactive; HRP GOx counter: inconclusive; HEK293 tox: inactive
